The results in this text go back to PubChem BioAssay AID1851 (National Center for Advancing Translational Sciences (NCATS), 2009).

Values joined by “and” are separate entries in the source; they are usually repeats but may differ in a detail not shown here. Identical values can stand only once. The campaign covered roughly 16,000 compounds. About 5,100 (32%) were called active. Not shown: some 25% with an inconclusive outcome. Calls follow the shape of the dose curve; as a rule, active = well fitted curve in the direction sought with a large enough effect; inconclusive = small, poorly fitted or top-dose-only effect, or effect the other way; inactive = no such curve, though single readings can be large or run the other way. The list shows a part of the results.
% is scaled to controls: 0 for no effect and ±100 for the full control effect.

The assay deals with Cytochrome P450 3A4 (Homo sapiens) (UniProt P08684). The assay can be described thus: Cytochrome panel assay with activity outcomes. Particulars: recombinant CYP, pro-luciferin dealkylation, luminescence, p450-cyp3a4; series mostly up to 57.1 µM; activity, negative = inhibition: at the top concentration.
Chain of Cytochrome P450 3A4 (Homo sapiens) (P08684 whole entry, looked up): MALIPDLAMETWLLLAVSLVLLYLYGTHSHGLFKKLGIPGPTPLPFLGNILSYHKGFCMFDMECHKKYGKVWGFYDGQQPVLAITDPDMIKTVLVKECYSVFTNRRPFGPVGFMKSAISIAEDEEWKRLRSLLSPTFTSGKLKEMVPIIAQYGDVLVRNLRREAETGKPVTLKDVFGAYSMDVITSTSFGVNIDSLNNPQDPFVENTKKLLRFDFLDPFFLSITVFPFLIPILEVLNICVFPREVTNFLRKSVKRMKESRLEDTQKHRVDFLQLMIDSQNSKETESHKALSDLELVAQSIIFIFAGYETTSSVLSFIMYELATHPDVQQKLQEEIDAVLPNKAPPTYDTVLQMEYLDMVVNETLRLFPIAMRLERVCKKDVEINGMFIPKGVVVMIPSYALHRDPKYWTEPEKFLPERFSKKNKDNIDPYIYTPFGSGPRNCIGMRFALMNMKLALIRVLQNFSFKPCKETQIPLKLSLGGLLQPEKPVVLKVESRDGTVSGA
In the case of `Cc1ccc(NC(=O)C2CCN(S(C)(=O)=O)CC2)cc1`, the activity, negative = inhibition is 0.664% [at 2.29 µM] (inactive).

For `O=C1c2ccccc2C(=O)c2c1ccc(C(=O)O)c2-c1ccc2ccccc2c1`, the “activity, negative = inhibition” value was -2.24% [at 11.4 µM] (inactive).

As for `CC(=O)OC[C@@H]1O[C@@H](O/N=C2/C[C@@H](O)[C@@H](O)[C@@H]3[C@H]4C(=O)N(c5ccc(F)cc5F)C(=O)[C@@H]4CC[C@@H]23)[C@H](OC(C)=O)[C@H](OC(C)=O)[C@@H]1OC(C)=O`, the activity, negative = inhibition was -27.1% [at 11.4 µM] (inactive).

As for `CCN=C1NN=C(c2ccc(C)cc2)CS1`, the AC50 is 15.8 µM (active).

Consider `COc1ccc2[nH]cc(CCNc3nc(-c4ccccc4OC)nc4ccccc34)c2c1`, for which the AC50 was 2.51 µM (active).

With `CC(C)CN1CCCC2(CCN(S(=O)(=O)c3ccccc3)CC2)C1`, the AC50 was 15.8 µM (active).

Take `CNC[C@H](O)[C@H](O)[C@H](O)[C@H](O)CO`: the activity, negative = inhibition was -7.18% [at 25.6 µM] (inactive).

Take `CC(=O)CCCCn1c(=O)c2c(ncn2C)n(C)c1=O`: the activity, negative = inhibition is -0.936% [at 25.6 µM] (inactive).

For `COc1ccc(C(=O)c2ccc(OC)c(OC)c2)cc1OC`, the AC50 is 15.8 µM (active).

With `COc1ccc2[nH]cc(CCNc3ccnc(-c4ccc(C(=O)N(C)C)cc4)n3)c2c1`, the AC50 was 3.16 µM (active).

On to `Cc1ccc(S(=O)(=O)N/N=C/c2cccn2-c2ccc(Cl)cc2)cc1`, for which the concentration at half-maximal activity (AC50) is 10 µM (active).

For the compound `COc1ccc(O[C@H]2C=C[C@@H](c3ccccc3)O[C@H]2COC(=O)CC/C(C)=N\O[C@@H](C)CN2CCCCc3nc(C)c(C)cc32)cc1`, the AC50 was 3.98 µM (active).

For `COc1ccc(-c2cn3c(C)c(C(=O)NCCN4CCOCC4)sc3n2)cc1`, the concentration at half-maximal activity (AC50) is 12.6 µM (active).

For `NC(=O)C1(N2CCCCC2)CCN(C(=O)c2ccc(-n3cnnn3)cc2)CC1`, the “activity, negative = inhibition” value was -3.2% (inactive).

`Cc1cccc(NC(=O)c2cccc(N3C(=O)C4C5CCC(C5)C4C3=O)c2)c1C` (stereo not drawn): the half-maximal activity concentration (AC50) was 11.2 µM (active).

Turning to `c1ccc(C(c2ccccc2)N2CCCC3(CCNCC3)C2)cc1`, the AC50 is 1.26 µM (active).

Regarding `COc1cc(/C=C(\C#N)c2nc3c(s2)CC(C)CC3)ccc1O` (stereo not drawn), the AC50 was 25.1 µM (active).

Turning to `O=C(NCCNS(=O)(=O)c1ccccc1Cl)c1cc(OCC(F)(F)F)ccc1OCC(F)(F)F`, the AC50 is 25.1 µM (active).

On to `CC(C)(CO)Cc1cc(C(C)(C)C)c(O)c(C(C)(C)C)c1`, for which the AC50 is 2.51 µM (active).

For the compound `C/C(=N\NC(=O)c1ccccc1C)c1ccc(NC(=O)c2cccs2)cc1`, the activity, negative = inhibition was -4.96% [at 2.29 µM] (inactive).

`CS(=O)(=O)N1CCC[C@@]2(CCN(c3ccccc3)C2)C1`: the half-maximal activity concentration (AC50) is 12.6 µM (active).

With `CCOc1ccc(NC(=O)c2nnn(CC(=O)Nc3ccccc3OC)c2N)cc1`, the “activity, negative = inhibition” value was 10.2% (inactive).

Take `CCC(C)NC(=O)C1CCCN(C(=O)NC2CCCCC2)C1` (stereo not drawn): the activity, negative = inhibition is 10.7% [at 2.29 µM] (inactive).

Turning to `O=C(O)CCc1ccc(-c2ccc(Cl)cc2)n1CCC(=O)O`, the “activity, negative = inhibition” value was -1.68% (inactive).

Turning to `CC(C)CCNC(=O)Cc1ccccc1[N+](=O)[O-]`, the AC50 result is “inactive”.

With `O=C(Nc1ccccc1)N1CCCC(c2nc(-c3ccc(F)cc3)no2)C1` (stereo not drawn), the half-maximal activity concentration (AC50) was 14.1 µM (active).

Regarding `CCOC(=O)Cn1c(CN(Cc2ccccc2)Cc2ccccc2)nc2c1c(=O)[nH]c(=O)n2C`, the AC50 was 25.1 µM (active).

As to `CCOC(=O)C1=C(COc2ccc(F)cc2Cl)NC(=O)NC1c1cc(C)ccc1C` (stereo not drawn), the concentration at half-maximal activity (AC50) was 6.31 µM (active).

Take `C[C@H]1/C=C\CC(=O)OC[C@H](C)C(=O)N2CCC[C@@H]2C(=O)OC1`: the activity, negative = inhibition is -17.6% [at 11.4 µM] (inactive).

Regarding `Cc1ccc(N=Nc2c(N)n(-c3ccccc3)[nH]c2=O)cc1`, the AC50 was 11.2 µM (active).

In the case of `S=C(NCCSCc1ccc(Cl)cc1Cl)Nc1ccccc1`, the concentration at half-maximal activity (AC50) was 7.94 µM (active).

Take `CN1CCCC1CCNC1C2CC3CC(C2)CC1C3` (stereo not drawn): the activity, negative = inhibition was -0.75% [at 2.29 µM] (inactive).

In the case of `Cc1cc([C@](C)(N)C(=O)O)ccc1P(=O)(O)O`, the “activity, negative = inhibition” value was 0.891% (inactive).

As for `CC(C)c1cc(C(F)(F)F)nc(NNc2nc(C(C)C)cc(C(F)(F)F)n2)n1`, the half-maximal activity concentration (AC50) is 3.16 µM (active).

Regarding `CC(=O)Nc1ccc(C2=NN(CC#N)C(=O)SC2)cc1`, the “activity, negative = inhibition” value is -15.6% (inactive).

Turning to `CCOc1ccc(NC(=S)NC(=O)/C=C/c2ccc(C)cc2)c([N+](=O)[O-])c1`, the “activity, negative = inhibition” value was 5.31% (inactive).

As for `O=C(O)C/C(=C\c1ccco1)C(=O)O`, the “activity, negative = inhibition” value is -18.3% [at 11.4 µM] (inactive).

As for `Clc1ccc(-c2nnc(-c3ccco3)o2)cc1`, the activity, negative = inhibition was 1.16% [at 11.4 µM] (inactive).

For the compound `COc1ccc(NC(=S)N2CCN(C/C=C/c3ccccc3)CC2)cc1OC`, the AC50 is 17.8 µM (active).

In the case of `O=C(NCCC1=CCCCC1)C1CCCN(c2nc3ccccc3o2)C1` (stereo not drawn), the AC50 was 12.6 µM (active).

Consider `Cc1cc(CNC(=O)[C@@H]2C[C@H]2[C@@H](NP(=O)(c2ccccc2)c2ccccc2)c2ccccc2)nn1C`, for which the AC50 was 0.398 µM (active).

Regarding `COc1ccc(C(=O)c2c[nH]c(C(=O)NCc3cccs3)c2)cc1`, the “activity, negative = inhibition” value was -17.8% (inactive).

With `CCOC(=O)C1=C(C)NC(C)=C(C(=O)OCC)C1c1sccc1C`, the AC50 is 11.2 µM (active).

As to `NS(=O)(=O)c1ccc(NC(=O)Nc2cccc3ccccc23)cc1`, the activity, negative = inhibition was -6.44% [at 11.4 µM] (inactive).

As to `O=C(NCC1COc2ccccc2O1)C1CCN(S(=O)(=O)c2cccc3nsnc23)CC1` (stereo not drawn), the half-maximal activity concentration (AC50) was 20 µM (active).

Turning to `COc1cc(NC(=O)COC(=O)c2nc3nc(C)cc(C)n3n2)cc(OC)c1`, the activity, negative = inhibition is 20% [at 2.29 µM] (inactive).

Regarding `CCN=C(N)CSS(=O)(=O)O`, the activity, negative = inhibition was -8.49% [at 11.4 µM] (inactive).

Take `C=CCSc1nnc2c(n1)OC(c1c(C)[nH]n(-c3ccccc3)c1=O)Nc1ccccc1-2` (stereo not drawn): the AC50 is 14.1 µM (active).

Take `CCCc1cc2c(n1CCc1ccc(Cl)cc1)C(C)C1CN(C(=O)c3ccccc3)C(C)(C(=O)OC)C21` (stereo not drawn): the AC50 is 5.01 µM (active).

As to `C[N+](C)(C)CCCCCCCCCC[N+](C)(C)C`, the activity, negative = inhibition was 11.2% [at 25.6 µM] (inactive).

With `N#Cc1ccc(C(c2nnnn2Cc2ccccc2)N2CCCC2)cc1` (stereo not drawn), the AC50 was 7.94 µM (active).

Consider `COc1ccc(NC(=O)C2(c3ccc(NC(=O)c4ccc(C)cc4)cc3)CCCC2)cc1`, for which the “activity, negative = inhibition” value is -6.94% (inactive).

With `Cc1nc2nc(SCC(=O)NCc3ccco3)nn2c(C)c1Cc1c(F)cccc1Cl`, the AC50 was 10 µM (active).

`COc1cc(C(=O)OC(C)C(=O)Nc2ccc3c(c2)OCO3)ccc1OCc1c(C)noc1C` (stereo not drawn): the AC50 is 0.631 µM (active).

As to `CC1(C)OC(C(N)=O)C(C(N)=O)O1` (stereo not drawn), the “activity, negative = inhibition” value was 2.95% (inactive).

As for `COC(=O)c1sc2ncccc2c1OCc1c(Cl)cccc1Cl`, the activity, negative = inhibition was -24.4% [at 11.4 µM] (inactive).

`O=C(NCCc1ccc(Cl)cc1)c1ncn[nH]1`: the activity, negative = inhibition was -0.238% [at 2.29 µM] (inactive).

As to `O=C(Cn1cccc1C(=O)c1ccccc1)NCc1cccs1`, the concentration at half-maximal activity (AC50) is 10 µM (active).

`O=C(N/N=C/c1cc([N+](=O)[O-])ccc1N1CCNCC1)c1ccc([N+](=O)[O-])cc1`: the “activity, negative = inhibition” value was 5.34% (inactive).

Regarding `O=C(c1cccc(F)c1)N1CCC2(CCCN(c3ncccn3)C2)CC1`, the “activity, negative = inhibition” value was -1.46% (inactive).

As to `COc1cccc(NC(=O)COC(=O)c2c3c(nc4ccccc24)CCC(C)C3)c1` (stereo not drawn), the AC50 is 3.55 µM (active).

Take `CN(C)c1nc(C#N)nc(N2CCOCC2)n1`: the “activity, negative = inhibition” value was 2.43% (inactive).

As to `CN(C)C(=O)c1ccc(-c2nccc(NCc3cccs3)n2)cc1`, the AC50 is 25.1 µM (active).

Regarding `COc1ccc(C(C(=O)Nc2ccc(F)cc2)N(C(=O)Cn2nnc3ccccc32)C2CC2)cc1` (stereo not drawn), the half-maximal activity concentration (AC50) is 3.55 µM (active).

`CN1CCCN(S(=O)(=O)c2ccc3c(c2)OCCO3)CC1`: the “activity, negative = inhibition” value was 5.66% (inactive).

Regarding `O=C(Nc1cccnc1)C1COc2ccccc2O1` (stereo not drawn), the “activity, negative = inhibition” value is -22.7% (inactive).

Consider `CC(C)(C)c1ccc(C(=O)Nc2ccc(NC(=O)c3ccco3)cc2)cc1`, for which the activity, negative = inhibition was 11.7% [at 2.29 µM] (inactive).

For `CCO[P@]1(=O)OC[C@@H]2O[C@H](n3cnc4c(N)ncnc43)[C@H](O)[C@@H]2O1`, the activity, negative = inhibition is 7.34% [at 11.4 µM] (inactive).

Take `COc1ccc(C(=O)Nc2cc(Cl)ccc2OC(=O)c2ccc(OC)cc2)cc1`: the AC50 was 22.4 µM (active).

Regarding `CN1CCN(c2ccc([N+](=O)[O-])cc2S(=O)(=O)N2CCOCC2)CC1`, the “activity, negative = inhibition” value is -14.4% (inactive).

In the case of `CCOC(=O)C1=C(c2ccccc2)N=c2s/c(=C\c3cccc(O)c3)c(=O)n2C1c1cccs1` (stereo not drawn), the half-maximal activity concentration (AC50) is 15.8 µM (active).

As to `COc1ccc(/C=N/NC(=O)c2ccn[nH]2)cc1COc1ccc(F)cc1`, the activity, negative = inhibition was -10.3% [at 2.29 µM] (inactive).

Turning to `C=CCNc1nc(Cl)nc(Nc2ccc(OC)cc2)n1`, the AC50 is 14.1 µM (active).

For `CCCCOC(=O)Nc1nc2ccccc2s1`, the activity, negative = inhibition was 0.331% [at 11.4 µM] (inactive).

As for `NCC[C@H](N)C(=O)O`, the activity, negative = inhibition is -6.61% [at 11.4 µM] (inactive).

As to `CC(C)N1CCN(c2ccc(OC[C@@H]3CO[C@@](Cn4cncn4)(c4ccc(Cl)cc4Cl)O3)cc2)CC1`, the half-maximal activity concentration (AC50) is 1.58 µM (active).

Turning to `COC(=O)C/C=C\[C@@H](C)[C@@H](/C=N\O[C@@H](C)c1cn([C@H]2COC[C@H]2O)nn1)OC`, the activity, negative = inhibition was -29.8% [at 11.4 µM] (inactive).

Turning to `O=c1c(-c2ccc(F)cc2)nc2cnc(N3CCOCC3)nc2n1C[C@H]1CCCO1`, the AC50 result is “inactive”.

As to `Fc1ccc(COc2ccc(Br)cc2CNCc2ccncc2)cc1`, the AC50 was 0.562 µM (active).

Turning to `CNc1ccc(Br)cc(C(=O)/C=C/c2ccc3c(c2)OCO3)c1=O`, the AC50 is 11.2 µM (active).

In the case of `O=C(O)CNC(=O)c1ccccc1O`, the activity, negative = inhibition was -5.63% [at 11.4 µM] (inactive).

Turning to `CC1=C(C(=O)N2CCCCCC2)C2(CCC(C)CC2)OC1=O` (stereo not drawn), the concentration at half-maximal activity (AC50) was 11.2 µM (active).

Take `CCOc1ccc(N(C(C)C(=O)N/N=C(\C)c2cccc(NC(=O)c3ccccc3)c2)S(C)(=O)=O)cc1` (stereo not drawn): the activity, negative = inhibition is -20.9% [at 2.29 µM] (inactive).

`Cc1ccc(-c2c(C#N)c(N)n(-c3ccccc3)c(=O)c2C#N)cc1`: the activity, negative = inhibition was -3.64% [at 2.29 µM] (inactive).

Regarding `O=C1C[C@@H](O)[C@@H](O)[C@H]2[C@@H]3C(=O)N(C4CCCCC4)C(=O)[C@@H]3CC[C@H]12`, the activity, negative = inhibition is -5.08% [at 11.4 µM] (inactive) and -17.3% [at 11.4 µM] (inactive) and -26.5% [at 11.4 µM] (inactive).

`O=C(O)/C=C\C(=O)Nc1ccccn1`: the activity, negative = inhibition was -10.9% [at 11.4 µM] (inactive).

Consider `COc1ccc(CNc2cc(-c3ccccc3Cl)ncn2)c(OC)c1`, for which the AC50 was 6.31 µM (active).

With `COC(=O)[C@@H]1[C@@H]2C[C@H]3c4[nH]c5ccccc5c4CCN3C[C@@H]2CC[C@@H]1OS(=O)(=O)O`, the activity, negative = inhibition was 0.48% [at 11.4 µM] (inactive).
